Measurements published in PubChem BioAssay (NCI).
About 83,000 compounds went through this panel and 20% of them were active in at least one assay; those are over-represented in the sample as a whole.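 96-well plates, one dose, 48 hours. Percent growth reported; active if below 10.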 Values without a mark were called inactive. The source made the active and inactive calls.

Tested on: MALME-3M melanoma
Assay: NCI-60 one-dose screen, 48 h (100 = growth as untreated, 0 = no growth, -100 = all killed)
Conditions: 10 µM unless noted

| SMILES | growth |
| --- | --- |
| CCCC/C(=C\c1ccc(O)c(O)c1)C(=O)NC(Cc1ccccc1)C(=O)C(=O)NCCc1ccc(OC)cc1 (stereo not given) | 101% |
| CCN(CC)c1ccc(/C=N/NC(=O)c2ccc(NS(C)(=O)=O)cc2)cc1 | 15.5% |
| Cc1ccc(C)c(NC2=C(Cl)C(=O)c3nc(C)ccc3C2=O)c1 | -52.4% (active) |
| O=C(CSc1nnc(-c2cccs2)n1-c1ccccc1)Nc1ccccc1F | 70.2% |
| Cc1ccc(CSC2=C(Cl)CN(c3ccc(Cl)cc3)C2=O)cc1 | 96.9% |
| Cn1ncc2c(C(=O)c3ccc(F)cc3)nc(C(C)(C)C)nc21 | 89.7% |
| O=C(CSc1nc2ccccc2c(=O)n1-c1ccccc1)N/N=C/c1ccc(Oc2ccc(Cl)cc2)cc1 | 51.3% |
| Cc1cccc(N2CCN(C3=C(Cl)C(=O)c4ncccc4C3=O)CC2)c1 | 24.4% |
| N/C(=N\C(N)=N\c1nc2ccccc2s1)c1ccc(Cl)cc1 | 90.3% |
| N#Cc1nc(-c2ccccc2)oc1N1CCC(C2(C(F)(F)F)N=N2)CC1 | 102% |
| CC(C)(C)c1cc(NC(=O)Nc2ccc(-c3cn4c5c(sc4n3)CCc3cn(CCCN4CCCCC4)cc3-5)cc2)no1 | -79.1% (active) |
| Cc1csc(/N=C(N)/N=C(\N)c2cccc(Br)c2)n1 | 97.7% |
| Cc1cc2nc(C(Cl)Cl)nc(-c3ccc(S(=O)(=O)N(C)C)cc3)n2n1 | 17.3% |
| C#Cc1nc(/C=C\CCCCCCC(=O)NO)cs1 | -19.8% (active) |
| O=C1C(SCc2ccccc2)=C(Cl)CN1c1ccccc1 | 94.6% |
| CN1c2ccccc2Sc2cc(/C=N/Nc3ccnc4cc(Cl)ccc34)ccc21 | 94.7% |
| NS(=O)(=O)c1ccc(CCn2c(-c3ccc(C(=O)O)cc3)nc(-c3ccccc3)c2-c2ccccc2)cc1 | 97.9% |
| CCCc1cc2cc(-n3nc(CC)c4c3CC(C)(C)CC4=O)cc(NC3CCC(O)CC3)c2c(=O)[nH]1 (stereo not given) | 8.74% (active) |
| O=S(=O)(NCCCNc1nccc(-c2[nH]c(-c3ccccc3)nc2-c2ccc(F)c(O)c2)n1)c1cccc(F)c1 | -2.58% (active) |
| CCCCCCNC(=O)Oc1ccc(/C(=C(/C)c2ccc(OC)cc2)c2ccc(OCCN3CCCCCC3)cc2)cc1 | -34.9% (active) |

| SMILES | growth |
| --- | --- |
| CCOC(=O)Nc1ccc2c(ccn2C(=O)c2cccc(F)c2)c1 | 61.7% |
| O=C(CCCCCCNC(=O)C(O)(O)C(F)(F)F)Nc1ccc(Cl)cc1 | 9.88% (active) |
| CCS(=O)(=O)Nc1ccc(C(=O)CC2(O)C(=O)Nc3ccccc32)cc1 (stereo not given) | 90.1% |
| COc1cccc(N2CCN(C3=C(Cl)C(=O)c4ncccc4C3=O)CC2)c1 | 61.6% |
| Nn1c(=O)n(-c2cccc(C(F)(F)F)c2)c(=O)c2cc(-c3ccc(F)cc3F)ccc21 | -17.2% (active) |
| CC(=O)N1N=C(c2cc3ccccc3oc2=O)CC1c1cn(-c2ccccc2)nc1-c1ccc(C)cc1 (stereo not given) | 92.3% |
| NS(=O)(=O)c1cccc(Nc2nc(SCC(=O)c3ccc(Cl)cc3)nc3c2CCC3)c1 | 96.4% |
| O=C(CCCCCCNC(=O)c1csc(Br)n1)NO | 8.89% (active) |
| Cc1[nH]c(C(=O)Nc2ccccc2OCc2cccc(C(=O)NCCN)c2)cc1Cl | 83.3% |
| O=C(/C=C/Nc1ccc(S(=O)(=O)Nc2ncccn2)cc1)c1ccc(N=Cc2c(O)[nH]c3ccccc23)cc1 | 127% |
| Nc1cc(C(=O)N/N=C\c2ccc(OC(F)F)c(OC3CCCC3)c2)nn1CC(O)c1ccccc1 (stereo not given) | 112% |
| Cc1ccc(C(=O)Nc2ccc(CNCCN3CCOCC3)c(C(F)(F)F)c2)cc1C#Cc1cnc2cccnn12 | -44.6% (active) |
| COc1cc2c3c(cc4c5c(ccc4c3c1OC)OCO5)N(CCN(C)C)C2=O | -79.8% (active) |
| Cc1ccc2c(n1)C(=O)C(Cl)=C(Nc1cccc(C)c1C)C2=O | -5.61% (active) |
| CN(C)CC(=O)Nc1nc(-c2cccc(NS(=O)(=O)c3cccc4c(N(C)C)cccc34)c2)cs1 | 85.2% |
| COc1ccc(NC2=C(Br)C(=O)C(C)=C(C)C2=O)cc1OC | 117% |
| COc1cccc2c1[C@H](OC)[C@]13O[C@@]1(C2=O)[C@H](O)[C@H](C)[C@@](O)(C(=O)[C@@H]1O[C@H]1C)[C@@H]3O | -56.7% (active) |
| O=C(CCCCCCNC(=O)C(O)(O)C(F)(F)F)Nc1ncc(-c2ccccc2)s1 | 13.6% |
| Cc1ccc(-c2nc(SCC(=O)c3ccccc3)nc(Nc3ccc(S(N)(=O)=O)cc3)c2C#N)cc1 | 33.6% |
| NC(=O)c1c(NC(=O)c2ccc(C(F)(F)F)cc2)sc2c1CCC(=O)C2 | -22.4% (active) |

Tested on: MDA-MB-231 breast
Assay: as above
Conditions: 10 µM unless noted

| SMILES | growth |
| --- | --- |
| CCCC/C(=C\c1ccc(O)c(O)c1)C(=O)NC(Cc1ccccc1)C(=O)C(=O)NCCc1ccc(OC)cc1 (stereo not given) | 92.1% |
| CCN(CC)c1ccc(/C=N/NC(=O)c2ccc(NS(C)(=O)=O)cc2)cc1 | 43.2% |
| Cc1ccc(C)c(NC2=C(Cl)C(=O)c3nc(C)ccc3C2=O)c1 | -14.5% (active) |
| O=C(CSc1nnc(-c2cccs2)n1-c1ccccc1)Nc1ccccc1F | 86.5% |
| Cc1ccc(CSC2=C(Cl)CN(c3ccc(Cl)cc3)C2=O)cc1 | 107% |
| Cn1ncc2c(C(=O)c3ccc(F)cc3)nc(C(C)(C)C)nc21 | 102% |
| O=C(CSc1nc2ccccc2c(=O)n1-c1ccccc1)N/N=C/c1ccc(Oc2ccc(Cl)cc2)cc1 | 49.2% |
| Cc1cccc(N2CCN(C3=C(Cl)C(=O)c4ncccc4C3=O)CC2)c1 | 84.8% |
| N/C(=N\C(N)=N\c1nc2ccccc2s1)c1ccc(Cl)cc1 | 79.5% |
| N#Cc1nc(-c2ccccc2)oc1N1CCC(C2(C(F)(F)F)N=N2)CC1 | 93.8% |
| CC(C)(C)c1cc(NC(=O)Nc2ccc(-c3cn4c5c(sc4n3)CCc3cn(CCCN4CCCCC4)cc3-5)cc2)no1 | -77.3% (active) |
| Cc1csc(/N=C(N)/N=C(\N)c2cccc(Br)c2)n1 | 96% |
| Cc1cc2nc(C(Cl)Cl)nc(-c3ccc(S(=O)(=O)N(C)C)cc3)n2n1 | 12.6% |
| C#Cc1nc(/C=C\CCCCCCC(=O)NO)cs1 | -11.8% (active) |
| O=C1C(SCc2ccccc2)=C(Cl)CN1c1ccccc1 | 93.1% |
| CN1c2ccccc2Sc2cc(/C=N/Nc3ccnc4cc(Cl)ccc34)ccc21 | 98.5% |
| NS(=O)(=O)c1ccc(CCn2c(-c3ccc(C(=O)O)cc3)nc(-c3ccccc3)c2-c2ccccc2)cc1 | 92.6% |
| CCCc1cc2cc(-n3nc(CC)c4c3CC(C)(C)CC4=O)cc(NC3CCC(O)CC3)c2c(=O)[nH]1 (stereo not given) | 7.65% (active) |
| O=S(=O)(NCCCNc1nccc(-c2[nH]c(-c3ccccc3)nc2-c2ccc(F)c(O)c2)n1)c1cccc(F)c1 | 79.3% |
| CCCCCCNC(=O)Oc1ccc(/C(=C(/C)c2ccc(OC)cc2)c2ccc(OCCN3CCCCCC3)cc2)cc1 | 6.27% (active) |

| SMILES | growth |
| --- | --- |
| CCOC(=O)Nc1ccc2c(ccn2C(=O)c2cccc(F)c2)c1 | 52.8% |
| O=C(CCCCCCNC(=O)C(O)(O)C(F)(F)F)Nc1ccc(Cl)cc1 | 36.2% |
| CCS(=O)(=O)Nc1ccc(C(=O)CC2(O)C(=O)Nc3ccccc32)cc1 (stereo not given) | 99.6% |
| COc1cccc(N2CCN(C3=C(Cl)C(=O)c4ncccc4C3=O)CC2)c1 | 85.1% |
| Nn1c(=O)n(-c2cccc(C(F)(F)F)c2)c(=O)c2cc(-c3ccc(F)cc3F)ccc21 | -10.2% (active) |
| CC(=O)N1N=C(c2cc3ccccc3oc2=O)CC1c1cn(-c2ccccc2)nc1-c1ccc(C)cc1 (stereo not given) | 94.4% |
| NS(=O)(=O)c1cccc(Nc2nc(SCC(=O)c3ccc(Cl)cc3)nc3c2CCC3)c1 | 92.5% |
| O=C(CCCCCCNC(=O)c1csc(Br)n1)NO | 50.2% |
| Cc1[nH]c(C(=O)Nc2ccccc2OCc2cccc(C(=O)NCCN)c2)cc1Cl | 96% |
| O=C(/C=C/Nc1ccc(S(=O)(=O)Nc2ncccn2)cc1)c1ccc(N=Cc2c(O)[nH]c3ccccc23)cc1 | 99.9% |
| Nc1cc(C(=O)N/N=C\c2ccc(OC(F)F)c(OC3CCCC3)c2)nn1CC(O)c1ccccc1 (stereo not given) | 97.5% |
| Cc1ccc(C(=O)Nc2ccc(CNCCN3CCOCC3)c(C(F)(F)F)c2)cc1C#Cc1cnc2cccnn12 | -18.5% (active) |
| COc1cc2c3c(cc4c5c(ccc4c3c1OC)OCO5)N(CCN(C)C)C2=O | -1.13% (active) |
| Cc1ccc2c(n1)C(=O)C(Cl)=C(Nc1cccc(C)c1C)C2=O | -1.12% (active) |
| CN(C)CC(=O)Nc1nc(-c2cccc(NS(=O)(=O)c3cccc4c(N(C)C)cccc34)c2)cs1 | 83.8% |
| COc1ccc(NC2=C(Br)C(=O)C(C)=C(C)C2=O)cc1OC | 33.3% |
| COc1cccc2c1[C@H](OC)[C@]13O[C@@]1(C2=O)[C@H](O)[C@H](C)[C@@](O)(C(=O)[C@@H]1O[C@H]1C)[C@@H]3O | -1.86% (active) |
| O=C(CCCCCCNC(=O)C(O)(O)C(F)(F)F)Nc1ncc(-c2ccccc2)s1 | 15.9% |
| Cc1ccc(-c2nc(SCC(=O)c3ccccc3)nc(Nc3ccc(S(N)(=O)=O)cc3)c2C#N)cc1 | 33% |
| NC(=O)c1c(NC(=O)c2ccc(C(F)(F)F)cc2)sc2c1CCC(=O)C2 | -14.5% (active) |
